WT yeast gro inh – growth inhibition of WT yeast, mitochondrial fusion screen | mitochondrial fusion phenotypic screen, WT strain | AID 1362 | inhibition, % at 10 µM | 190,000 compounds, 2.1% hits; in the data active means inhibition above about 58%; tested in S. cerevisiae
CHOP inh – CHOP inhibition in unfolded protein response; CHO-K1 CHOP-promoter luciferase, tunicamycin-induced, 15-18 h; inhibition, % at 10 µM; 220,000 compounds, 3.8% hits; AID 2732;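 active means compounds that reduced the stress-induced luciferase reporter signal by more than about 70% of percent inhibition, limit read from the data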
RAM network inh – yeast RAM network inhibition. AID 868. S. cerevisiae dse1pr::URA3 reporter, 5-FOA growth OD615, 2 d; analog-sensitive cbk1-as2 kinase mutant strain. inhibition, % at 50 µM. 190,000 compounds, 1.8% hits;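 active means inhibition above a set limit, 3 SD over mean compound inhibition, cut at about 8.4% in these data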;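 further: inhibition rescues growth on 5-FOA so higher OD means more RAM inhibition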
Lmaj promast – inhibitors of Leishmania major promastigote growth. Leishmania major promastigotes, resazurin fluorescence viability. inhibition, % at 10 µM. 200,000 compounds, 9% hits. AID 1063; in the data active means inhibition above about 50%;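 further: promastigotes grown with compound for 44 hours at 28 °C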
Each line names hits and unclear results; the compound was inactive in the other large screens. Most compounds without a hit are left out; they make up all but 13% or so of the library.

O=C(O)c1cc(NC(=O)c2ccc(Cl)c([N+](=O)[O-])c2)cc(C(=O)O)c1	none
COc1cc(/C=N\Nc2nc3ccccc3[nH]2)cc(OC)c1OC	Lmaj promast 57
C=CCc1ccc(OCCOCCNCCCC)c(OC)c1	Lmaj promast 95.8
O=C(OCC(=O)c1cccs1)c1ccccc1	none
COc1cc(/C=N/NC(=O)COc2c(C)cc([N+](=O)[O-])cc2C)ccc1OC(=O)c1ccccc1Br	CHOP inh 76, Lmaj promast 73
O=C(NCc1cccc(C(F)(F)F)c1)C1CC(c2ccc(C(F)(F)F)cc2)=NO1 (stereo unspecified)	none (no result: WT yeast gro inh, RAM network inh, Lmaj promast)
CC(NC(=O)COC(=O)CC(c1ccccc1)c1ccccc1)c1ccccc1 (stereo unspecified)	none
Cc1ccc(-c2nn(-c3ccccc3)cc2C2CC(c3ccccc3)=NN2C(=O)CCC(=O)O)cc1 (stereo unspecified)	none (no result: WT yeast gro inh, RAM network inh, Lmaj promast)
Cc1ccc(NC(=O)/C(C#N)=C(\N)C(Cl)(Cl)Cl)nc1	CHOP inh 101, Lmaj promast 100
COC(=O)c1c(NC(=O)CSc2nnc(-c3ccco3)n2Cc2ccccc2)sc(C)c1C	Lmaj promast 65
CCc1ccc(NC(=O)C2CCCN2S(=O)(=O)c2ccc3c(c2)n(C)c(=O)c(=O)n3C)cc1 (stereo unspecified)	none (no result: WT yeast gro inh, RAM network inh, Lmaj promast)
COC(=O)C1=C(N)Oc2cc(C)[nH]c(=O)c2C1c1ccccc1OC (stereo unspecified)	none (no result: WT yeast gro inh, RAM network inh, Lmaj promast)
O=[N+]([O-])c1ccccc1S(=O)(=O)NCCC1=CCCCC1	WT yeast gro inh 71
CCOc1ccccc1OCCOCCN1CC(C)OC(C)C1 (stereo unspecified)	Lmaj promast 63.2
CCCCC1(CC(=O)OC)C(=O)N(c2ccccc2)N(c2ccccc2)C1=O	none
CCn1c(SCC(=O)Nc2nc3ccc(C)cc3s2)nc2c(c1=O)SC(C)C2 (stereo unspecified)	RAM network inh 10
COc1ccc(NC(=O)Cn2nc([N+](=O)[O-])c(Cl)c2C)cc1OC	none (no result: WT yeast gro inh, RAM network inh, Lmaj promast)
CC(C)(C)n1nc2c(c1NC(=O)Cc1ccccc1)CS(=O)(=O)C2	none
CCCn1nnc(NC(=O)c2cc(Br)cc(Br)c2OC)n1	none
O=C(COC(=O)Cc1cccc2ccccc12)Nc1ccccc1-c1ccccc1	RAM network inh 10.6
O=C1OC(COc2ccc(Br)cc2)CN1c1ccccc1 (stereo unspecified)	none (no result: WT yeast gro inh, RAM network inh, Lmaj promast)
Cc1ccc(C(=O)COC(=O)c2cn(-c3ccccc3)nc2-c2ccccc2)cc1[N+](=O)[O-]	CHOP inh 75.6
C/C(=N\S(=O)(=O)c1ccc(C)cc1)N(C)C	none (no result: WT yeast gro inh, RAM network inh, Lmaj promast)
CC1(C)CC(=O)C(C(=O)/C=C/c2ccco2)C(=O)C1	none
COC(=O)NNC(=O)c1ccc(C)c(Br)c1	none
O=C(CCc1ccc(S(=O)(=O)N2CCOCC2)cc1)Nc1ccc2c(c1)OCCO2	none (no result: WT yeast gro inh, RAM network inh, Lmaj promast)
Cc1ccc(Cn2ccc(NC(=O)c3cc(-c4cccc(Cl)c4)on3)n2)cc1	Lmaj promast 76
CCCc1[nH][nH]c(=O)c1C(c1ccc(Br)cc1)C(C#N)C#N (stereo unspecified)	Lmaj promast 50
O=C(c1ccccc1F)N1CCN(Cc2ccccc2F)CC1	none
Cc1cc(C)cc(OCc2nnc(N)s2)c1	none (no result: WT yeast gro inh, RAM network inh, Lmaj promast)
O=C(c1ccc2c(c1)OCCO2)C1CCN(C(=O)c2ccc(F)c(F)c2)CC1	Lmaj promast 57
COc1ccc(-c2noc(CN3CCN(c4ccccc4F)CC3)n2)cc1OC	none
CC1CCN(CCCCOc2ccc([N+](=O)[O-])cc2)CC1	Lmaj promast 91
COc1ccc2nc(SCC(=O)Nc3ccc(S(=O)(=O)N4CCCC4)cc3)c(C#N)cc2c1	Lmaj promast 90
O=C1C(Cl)=C(NCC2CCCO2)C(=O)N1C1CCCCC1 (stereo unspecified)	none
Fc1cccc(NC(=S)N2CCn3cccc3C2c2cccnc2)c1 (stereo unspecified)	Lmaj promast 92.4
COc1ccc(OC)c(NS(=O)(=O)c2cc(OC)ccc2OC)c1	Lmaj promast 86.9
CCOC(=O)COn1c(-c2cccc(Cl)c2)nc2ccc([N+](=O)[O-])cc21	none
CC(C)CNS(=O)(=O)c1ccc(CCC(=O)O)cc1	none
CN(c1ccccc1)S(=O)(=O)c1cccc(C(=O)OCC(=O)NCc2ccc3c(c2)OCO3)c1	RAM network inh 10
CCN1C/C(=C/c2cccc([N+](=O)[O-])c2)C(=O)/C(=C/c2cccc([N+](=O)[O-])c2)C1	WT yeast gro inh 88.3, CHOP inh 110.7, Lmaj promast 100.4
CCn1nc(C)c(Br)c1-c1nc(-c2cccc(C)c2)no1	none (no result: WT yeast gro inh, RAM network inh, Lmaj promast)
O=C(CN(c1cccc(C(F)(F)F)c1)S(=O)(=O)c1ccc(Cl)c([N+](=O)[O-])c1)NCc1ccccc1	Lmaj promast 63
Cc1ccc(S(=O)(=O)n2nccc2-c2c(-c3ccc(Cl)cc3)noc2C)cc1	none (no result: WT yeast gro inh, RAM network inh, Lmaj promast)
CC1CCN(CCCCOc2ccccc2[N+](=O)[O-])CC1	Lmaj promast 90
COc1ccc(N2C(=O)CC(NNC(=O)c3ccc(Br)s3)C2=O)cc1 (stereo unspecified)	none
